From PubChem BioAssay (NCATS)

Assay: High-throughput drug toxicity screening in the BPDCN cell line Gen2.2 (AID 1224824);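 further: cells exposed to compounds for 48 h before reading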
Conditions: Gen2.2 BPDCN cells; at 45.8 µM (top of the series) unless noted
Method in brief: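 Seed 500 exponentially growing Gen2.2 cells/well; add compounds by pin tool; incubate 48 h, 37 °C, 5% CO2; add CellTiter-Glo, 15 min RT; read luminescence. % activity vs DMSO (100%) and bortezomib (0%).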

Row | Compound | cell viability, % of control (lower = more cytotoxic)
1 | Cc1cnc(CNC(=O)c2c(=O)c3ccc(N4CCCN(C)CC4)nc3n3c2sc2ccccc23)cn1 | 230% [at 23.2 µM]
2 | CCC[C@H](N[C@@H](C)C(=O)N1[C@@H]2CCCC[C@H]2C[C@H]1C(=O)O)C(=O)OCC | 64.1%
3 | CCn1c(-c2nonc2N)nc2cncc(CNC3CCNCC3)c21 | 7.5%
4 | Cn1c(=O)c(-c2c(Cl)cccc2Cl)cc2cnc(Nc3cccc(C(=O)O)c3)nc21 | 462%
5 | O=C1NC(=O)C(c2cnc3ccccn23)=C1c1cn2c3c(cccc13)CN(C(=O)N1CCOCC1)CC2 | 36.5%
6 | Cc1c(-c2cccc3c(CCCOc4cccc5ccccc45)c(C(=O)O)n(Cc4cccnc4)c23)c(COc2ccc(N3CCN([S+](=O)([O-])N(C)C)CC3)cc2)nn1C | 121%
7 | O=C(Nc1cccc(C(F)(F)F)c1)Nc1cc(S(=O)(=O)NC2CC2)ccc1-c1ccsc1 | 316%
8 | CC(=O)NCCC(=O)N[C@@H](CCC(N)=O)C(=O)N[C@@H](CO)C(=O)N[C@@H](CCC(N)=O)C(=O)N[C@@H](CCC(N)=O)C(=O)N[C@H](C(=O)N[C@@H](Cc1ccccc1)C(=O)N[C@]1(C)CCCCCCC=CCCC[C@@](C)(C(=O)N[C@@H](CCC(N)=O)C(=O)N[C@@H](CC(N)=O)C(N)=O)NC(=O)[C@H](CC(C)C)NC(=O)[C@H](CC(C)C)NC(=O)[C@@H](CCCNC(=N)N)NC(=O)[C@H](Cc2c[nH]c3ccccc23)NC(=O)[C@H](CC(C)C)NC(=O)[C@H](CC(N)=O)NC1=O)[C@H](C)O | 27%
9 | C=C1c2cccc(O)c2C(O)=C2C(=O)[C@@]3(O)C(O)=C(C(N)=O)C(=O)[C@@H](N(C)C)[C@@H]3[C@@H](O)[C@H]12 | 88.8%
10 | C[C@@]1(c2cc(-c3cncnc3)c(F)cc2F)CCSC(N)=N1 | 9.95%
11 | Cc1cc(CS(=O)(=O)c2ccccc2)cc(OCc2ccc(CN3CCC[C@H]3CO)cc2)c1 | 318%
12 | O=C1Nc2ccc(I)cc2C1=Cc1cc(Br)c(O)c(Br)c1 | 562%
13 | CCc1cccc(CC)c1NC(=O)N1Cc2[nH]nc(NC(=O)c3ccc(N4CCN(C)CC4)cc3)c2C1 | 146%
14 | Nc1[nH]nc2nnc(-c3c(-c4ccccc4)nn4ccccc34)cc12 | 5.31%
15 | Cc1nc(NC(=O)N2CCC[C@@H]2C(N)=O)sc1-c1csc(C(C)(C)C)n1 | 14.1%
16 | CCCCc1ccc(NS(=O)(=O)c2ccc(C)c(C(=O)N3CCN(c4cccc(C)c4C)CC3)c2)cc1 | 425%
17 | CCNC(=O)c1noc(-c2cc(C(C)C)c(O)cc2O)c1-c1ccc(CN2CCOCC2)cc1 | 14.2%
18 | N#CC1(c2cccc(C(=O)Nc3cc(Oc4ccc5nc(NC(=O)C6CC6)sc5n4)ccc3F)c2Cl)CC1 | 7.3%
19 | CC1C(=O)OC2C(O)C34C5CC(C(C)(C)C)C36C(OC(=O)C6O)OC4(C(=O)O5)C12O (configuration not stated) | 158%

Row | Compound | cell viability, % of control (lower = more cytotoxic)
20 | CN(C)CCOc1ccc(C(=C(CCCl)c2ccccc2)c2ccccc2)cc1 | 103%
21 | COc1ccc(-c2cc(=O)c3c(O)cc(O[C@@H]4O[C@H](CO[C@@H]5O[C@@H](C)[C@H](O)[C@@H](O)[C@@H]5O)[C@@H](O)[C@H](O)[C@@H]4O)cc3o2)cc1O | 93%
22 | CCCCC(C)(C)[C@H](O)C=C[C@H]1[C@H](O)CC(=O)[C@H]1CC=CCCCC(=O)O | 29.2%
23 | CC1(COc2ccc3c(c2)ncn3-c2ccc3cccc(N4CCC(N)CC4)c3n2)COC1 | 5.87%
24 | O=C(NCCCCN1CCOCC1)c1cc2ccccc2o1 | 213%
25 | CC(=O)O[C@]1(C(C)=O)CC[C@H]2[C@@H]3C=C(Cl)C4=CC(=O)[C@@H]5C[C@H]5[C@]4(C)[C@@H]3CC[C@@]21C | 42.4%
26 | CCC[C@H](Nc1nc(-c2ccc(NC(=O)NCC)c(OC)c2)ncc1C)c1cccnc1 | 9.57%
27 | COc1cc2nc(-c3cc(F)ccc3O)nc(N[C@@H]3CNC[C@@H]3C(C)(C)O)c2cc1OC | 4.14%
28 | O=C(Nc1cccc2c(=O)cc(-c3nn[nH]n3)oc12)c1ccc(OCCCCc2ccccc2)cc1 | 51.3%
29 | CC[C@H](C=C[C@@H](C)[C@H]1CC[C@H]2[C@@H]3CC=C4C[C@@H](O)CC[C@]4(C)[C@@H]3CC[C@]12C)C(C)C | 72.7% [at 23.2 µM]
30 | CN1CCC(COc2cnc(-c3cccc(Cn4nc(-c5cccc(C#N)c5)ccc4=O)c3)nc2)CC1 | 92.7%
31 | CC(C)Oc1cc(Nc2nc(N[C@@H](C)c3ccc(F)cn3)ncc2Cl)[nH]n1 | 93%
32 | CC[C@]1(O)C[C@H]2CN(CCC3=c4ccccc4=N[C]3[C@@](C(=O)OC)(c3cc4c(cc3OC)N(C)[C@H]3[C@@](O)(C(N)=O)[C@H](O)[C@]5(CC)C=CCN6CC[C@]43[C@@H]65)C2)C1 | 14.7%
33 | CCOC(=O)N1CCN([N+]([O-])=NOc2cc(ON=[N+]([O-])N3CCN(C(=O)OCC)CC3)c([N+](=O)[O-])cc2[N+](=O)[O-])CC1 | 87.7%
34 | CCOC(=O)[C@H](CCc1ccccc1)N[C@@H](C)C(=O)N1CCCC1C(=O)O (some centres not stated) | 190%
35 | Cc1ccc(NC(=O)Nc2cc(C(F)(F)F)ccc2F)cc1Nc1ccc2c(c1)NC(=O)C2=Cc1ccc[nH]1 | 4.16%
36 | C=C[C@@H]1CN2CCC1C[C@@H]2C(O)c1ccnc2ccc(OC)cc12 (some centres not stated) | 130%
37 | CN1CCN2c3ncccc3Cc3ccccc3C2C1 (configuration not stated) | 260%
